Sampled rows, rich in hits. Any-hit rate of the full collection: about 2.9%.
FadD28 FP inh – M. tuberculosis FadD28 bisubstrate binding inhibition; 0.22% of 360,000 active; FadD28 bisubstrate probe binding, fluorescence polarization; inhibition, % at 12.5 µM; in the data active = inhibition above about 8.5%, passing the limit was not always enough; inconclusive = no clear call, values can overlap the other calls
Mtb FBA inh – inhibits M. tuberculosis FBA enzyme. P9WQA3. purified M. tuberculosis FBA, fluorescence read-out. inhibition, % at 1 µM. 2.3% of 360,000 active. AID 588726
Target sequence (P9WQA3 whole entry, looked up): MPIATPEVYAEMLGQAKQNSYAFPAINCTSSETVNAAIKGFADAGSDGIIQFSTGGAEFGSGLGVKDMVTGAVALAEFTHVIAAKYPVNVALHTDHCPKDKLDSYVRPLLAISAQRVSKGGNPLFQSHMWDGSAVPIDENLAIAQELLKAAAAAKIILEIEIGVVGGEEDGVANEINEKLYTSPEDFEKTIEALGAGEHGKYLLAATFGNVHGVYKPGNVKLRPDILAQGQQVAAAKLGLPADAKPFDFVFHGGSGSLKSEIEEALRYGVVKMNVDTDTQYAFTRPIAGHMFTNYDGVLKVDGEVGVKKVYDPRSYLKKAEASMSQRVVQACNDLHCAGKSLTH
Mtb BioA inh – BioA (M. tuberculosis) enzyme inhibition | purified M. tuberculosis BioA enzyme, plate reader | inhibition, % at 9.99 µM | 0.096% of 360,000 active | AID 602481; in the data active = inhibition above about 40%; inconclusive = no clear call, values can overlap the other calls
Mtb hypoxia inh – inhibitors of hypoxia-regulated fluorescent reporter in Mycobacterium tuberculosis; M. tuberculosis hypoxia-regulated fluorescent reporter, fluorescence; fluorescence inhibition, % (concentration not given with the values); 0.1% of 300,000 active; in the data active = fluorescence inhibition mostly above about 23%, no sharp cut-off; inactive = mostly below about 17%
GDH-TPI counter-1 – GDH-TPI coupled enzyme inhibition counter-screen. GDH-TPI coupled enzyme counterscreen, NADH absorbance. inhibition, % at 4.8 µM. 1.2% of 360,000 active; in the data active = inhibition above about 30%
Mtb FBA inh conf – confirmation of M. tuberculosis fructose-bisphosphate aldolase inhibitors. AID 651616. inhibition, % at 1 µM. purified M. tuberculosis FBA, fluorescence read-out. 78% of 5,600 active. shares compounds with Mtb FBA inh
GDH-TPI counter-2 – inhibits GDH-TPI coupling enzymes, flagging Mtb FBA hits. 81% of 5,600 active. AID 652141. inhibition, % at 1 µM. GDH-TPI coupled enzyme counterscreen, fluorescence. shares compounds with Mtb FBA inh; in the data active = inhibition above about 10%
A number is an active result; – = inactive; ? = inconclusive; · = not tested or not shown; + = active, no number. Rule as the data show it, unless noted: active = inhibition above about 27%; inactive = the rest.

SMILES	FadD28 FP inh	Mtb FBA inh	Mtb BioA inh	Mtb hypoxia inh	GDH-TPI counter-1	Mtb FBA inh conf	GDH-TPI counter-2
Cc1cc(=O)oc2cc(OCC(=O)NN=Cc3ccccc3O)ccc12	·	·	·	–	·	·	·
O=C(O)CCC(=O)Nc1nc2nc(-c3ccccc3)cc(-c3ccccc3)n2n1	–	97.9	–	·	35.9	84.8	98.0
COCCNC(=O)[C@@H]1[C@@H](CO)[C@@H]2Cn3c(ccc(C4=CCCCC4)c3=O)[C@H]1N2C(=O)C1CC1	·	·	–	·	·	·	·
COc1ccc(N(C)C(=O)c2cc3c(s2)-c2ccccc2OC3)c(OC)c1	–	–	–	·	–	·	·
CNc1oc(-c2ccc(OCc3ccccc3)cc2)nc1C#N	–	73.8	·	–	–	84.2	69.9
COc1ccc(S(=O)(=O)Nc2ccc3c(c2)C(=O)N([C@@H](C)CO)C[C@H](C)[C@@H](CN(C)S(=O)(=O)c2ccccc2)O3)cc1	·	·	–	·	·	·	·
CCNC(=S)Nc1ccc2c(c1)c(=O)n(C)n2CC=C(C)C	–	63	–	·	–	185	152
O=c1cc(-c2ccc(O)c(O)c2)oc2c1ccc1ccccc12	·	–	–	–	–	·	·
O=C(N/N=C/c1cccnc1)c1cc(-c2cccs2)nc2ccccc12	–	56	–	·	–	51	50
COCCN1CN(S(=O)(=O)c2cccc(Cl)c2)c2nc3ccccc3nc21	–	29	–	–	–	54	30
COc1ccc(OC)c(/C=N\NC(=O)c2ccc(-c3ccccc3)cc2)c1	–	–	–	·	–	·	·
CCOc1ccc(-n2nc(C(=O)NCCOC)c3ccccc3c2=O)cc1	–	67.5	–	·	–	+	191.1
CCN1CC2C3C(=O)N(C)C(=O)C3[C@](Cc3ccccc3)(C1=O)N2C(=O)c1ccc(C(C)(C)C)cc1 (stereo not given in full)	·	·	·	–	·	·	·
COc1cc(C=NNC(=O)c2ccc(CSc3nc4ccccc4[nH]3)cc2)cc(OC)c1OC	·	·	·	–	·	·	·
COc1ccc(/C=C/c2ccc3cccc(O)c3n2)cc1Br	–	–	–	–	–	·	·
O=C(O)c1ccccc1NCN1C(=O)C2CC=C(Cl)CC2C1=O (stereo not given)	–	40	–	–	–	–	29
CO[C@H]1CN(C)C(=O)c2cc(NC(=O)Nc3c(C)noc3C)ccc2OC[C@@H](C)NC[C@H]1C	·	·	–	·	·	·	·
CN(C)CC(=O)N1[C@@H]2c3ccc(C4=CCCCC4)c(=O)n3C[C@H]1[C@H](CO)[C@H]2C(=O)NCC1CC1	·	·	–	·	·	·	·
COc1cc(S(C)=O)ccc1-c1nc2ncccc2[nH]1 (stereo not given)	–	55.4	–	–	32.4	89.6	72.5
CCOC(=O)C1CCN(C(=O)Nc2ccc3nccnc3c2)CC1	–	36.9	–	·	–	56.8	37.5
CCCC#Cc1cnc2c(c1)C(=O)N([C@@H](C)CO)C[C@H](C)[C@@H](CN(C)C(=O)c1cccc(F)c1)O2	·	·	–	·	·	·	·
COc1ccc(C2=NN(c3ccccc3)C(c3cn(CCC(=O)O)nc3-c3ccccc3)C2)cc1 (stereo not given)	–	108	·	–	–	–	19
CC(C)NC(=O)Nc1ccc2c(c1)CC(=O)N([C@H](C)CO)C[C@@H](C)[C@H](CN(C)CC1CCCCC1)O2	·	·	–	·	·	·	·
COc1cc2sc(-c3ccc(S(C)(=O)=O)cc3)c(C(=O)NCc3ccc(C)o3)c2cc1OC	–	37.2	–	–	–	99.5	83.3
COC(=O)c1ccc2c(c1)C(C)(C)C(/C=C/c1ccc(OC)c(OC)c1OC)=[N+]2C	–	47	·	·	–	78	57
SMILES	FadD28 FP inh	Mtb FBA inh	Mtb BioA inh	Mtb hypoxia inh	GDH-TPI counter-1	Mtb FBA inh conf	GDH-TPI counter-2
CCCCc1c(C)c(C#N)c2[nH]c3ccccc3n2c1=O	–	77	–	–	–	–	–
COc1ccc(-c2[nH]ncc2CN(Cc2nccn2C)C(C)C)c(F)c1	–	–	–	–	–	·	·
O=C(NN=Cc1ccccc1OCc1ccccc1)c1cccs1	·	·	·	–	·	·	·
Nc1c(C(O)(C(F)(F)F)C(F)(F)F)ccc2ccccc12	–	28	–	–	–	–	11
COc1ccc2c(COC(=O)CCS(=O)(=O)c3ccc(C)cc3)cc(=O)oc2c1	–	106.6	–	–	–	30.2	25.8
Cc1cc(OCC(=O)NCCCN2CCOCC2)c2c(C)cc(=O)oc2c1	–	61	–	–	–	138	142
COCCCNC(=O)c1cc2c(=O)n3cccc(C)c3nc2s1	–	65	–	–	–	66	47
Cc1cc(OCC(=O)NCC(O)c2ccccc2)c2c(C)cc(=O)oc2c1 (stereo not given)	–	77.4	–	–	–	–	–
O=C(C[C@H]1CC[C@@H]2[C@H](COC[C@@H](O)CN2C(=O)C2CCOCC2)O1)NCc1ccncc1	·	·	–	·	·	·	·
COCCCNC(=O)C[C@H]1C[C@H](C(=O)N2CCCCC2)[C@@]2(C)c3[nH]c4cc(-c5ccco5)ccc4c3CCN2C1=O	–	27	–	–	–	68	52
CCCN(CC1CC1)C(=O)COC(=O)c1oc2ccc(OCC)cc2c1C	–	42	–	–	–	+	186
Cc1ccc2c(CN3CCN(CCO)CC3)cc(=O)oc2c1C	–	–	·	–	–	·	·
c1ccc2c(c1)ccc1[nH]c3c(c12)CCCC3	–	43	–	·	–	75	69
